{
  "source": "PubChem BioAssay AID1345085",
  "about": "(National Center for Advancing Translational Sciences (NCATS), 2018)",
  "note": "Records with an inconclusive call do not appear. A number with no mark means an inactive call. Activity calls are given as the source filed them. The call rests on the fitted dose curve; in most records, active means well fitted cell-killing curve with a large enough effect; inconclusive means small, poorly fitted or top-dose-only effect, or effect the other way; inactive means no such curve, though single readings can be large or run the other way. On the % scale 0 is the no-effect control and ±100 the full control effect; potency means the concentration at half of the fitted maximal effect.",
  "data": [
    {"test_system": "JEG-3", "test": "Confirmatory qHTS for gynecologic anti-cancer compounds from libraries of approved drugs and bioactive compounds; further: nearly all actives have a fitted effect of over 55% in size", "conditions": "gynecologic cancer cell panel viability, ATPlite luminescence, 48 h; series mostly up to 57.6 µM; activity change, negative = viability loss: at the top concentration", "procedure,_shortened": "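IC50 values derive from an ATPlite ATP-content luminescence assay following 48 h treatment at 37 C. Each compound ran as an 11-concentration, threefold series (57.5 uM to 0.977 nM); HEK 293T served as control line for selectivity index.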", "values": [
      {"smiles": "CCc1nc(C(N)=O)c(Nc2ccc(N3CCC(N4CCN(C)CC4)CC3)c(OC)c2)nc1NC1CCOCC1", "activity change, negative = viability loss": "-15.7% [at 45.6 µM]"},
      {"smiles": "Cc1ccc(C(=O)Nc2ccc(CN3CCN(C)CC3)c(C(F)(F)F)c2)cc1C#Cc1cnc2cccnn12", "Potency": "27.3 µM (active)"},
      {"smiles": "Cc1nc(N)sc1-c1ccnc(Nc2ccc(N3CCOCC3)cc2)n1", "Potency": "13.7 µM (active)"},
      {"smiles": "CC[C@@]1(O)C(=O)OCc2c1cc1n(c2=O)Cc2cc3c(CN(C)C)c(O)ccc3nc2-1", "Potency": "1.09 µM (active)"},
      {"smiles": "COc1ccc(-c2ccc3c(N4CCOCC4C)nc(N4CCOCC4C)nc3n2)cc1CO", "note": "(configuration not stated)", "activity change, negative = viability loss": "-1.03%"},
      {"smiles": "CC(C)Oc1ccc(C(=O)NC(CNC(=O)CN(C)C)Cc2ccc(-c3cn4cccc(C(C)O)c4n3)cc2)cc1Cl", "note": "(configuration not stated)", "Potency": "0.544 µM (active)"},
      {"smiles": "CCN1C[C@H](C)n2c(c(O)c3c(=O)n(Cc4ccc(F)c(Cl)c4)nc(C(=O)NC)c32)C1=O", "activity change, negative = viability loss": "2.48%"},
      {"smiles": "COc1cc2c(Nc3ccc(NC(=O)c4ccccc4)cc3)ncnc2cc1OCCCN1CCOCC1", "Potency": "27.3 µM (active)"},
      {"smiles": "Oc1cn2c(n1)Nc1ccc(Cl)c(Cl)c1C2", "activity change, negative = viability loss": "10.8% [at 19.5 µM]"},
      {"smiles": "CNc1nc(Nc2ccc(C(=O)N3CCOCC3)cc2OC)ncc1Cl", "activity change, negative = viability loss": "0.899%"},
      {"smiles": "Cn1cnc2c(F)c(Nc3ccc(Br)cc3Cl)c(C(=O)NOCCO)cc21", "activity change, negative = viability loss": "-22.5%"},
      {"smiles": "COc1cccc2cc(-c3nc(C4CCC(C(=O)O)CC4)n4ncnc(N)c34)[nH]c12", "note": "(configuration not stated)", "activity change, negative = viability loss": "-15%"},
      {"smiles": "CC[C@H](Nc1ncnc2nc[nH]c12)c1nc2cccc(F)c2c(=O)n1-c1ccccc1", "activity change, negative = viability loss": "-0.887% [at 10.6 µM]"},
      {"smiles": "O=C(NOC[C@H](O)CO)c1ccc(F)c(F)c1Nc1ccc(I)cc1F", "activity change, negative = viability loss": "-5.57%"},
      {"smiles": "CCS(=O)(=O)N1CCN(c2ccc(Nc3ncc(C(N)=O)c(NC4CC4)n3)cc2)CC1", "Potency": "9.68 µM (active)"},
      {"smiles": "CCC(=O)N1CCN(c2ccc(-n3c(=O)ccc4cnc5ccc(-c6cnc7ccccc7c6)cc5c43)cc2C(F)(F)F)CC1", "Potency": "6.27 µM (active)"},
      {"smiles": "C#C[C@]1(O)CC[C@H]2[C@@H]3CCC4=CC(=O)CC[C@@H]4[C@H]3CC[C@@]21CC", "activity change, negative = viability loss": "-1.31%"},
      {"smiles": "C[C@]12CCC(=O)C=C1[C@@H]1C[C@@H]1[C@H]1[C@@H]3[C@@H]4C[C@@H]4[C@@]4(CCC(=O)O4)[C@@]3(C)CC[C@@H]12", "activity change, negative = viability loss": "-18.8%"},
      {"smiles": "CCn1cc(-c2ccnc3[nH]c(-c4cccc(CN(C)C)c4)cc23)c(-c2ccc(NC(=O)N(C)C)cc2)n1", "Potency": "13.3 µM (active)"},
      {"smiles": "CCCCc1oc2ccccc2c1C(=O)c1cc(I)c(OCCN(CC)CC)c(I)c1", "Potency": "70.8 µM (active)"},
      {"smiles": "CCn1c(-c2nonc2N)nc2c(C#CC(C)(C)O)ncc(OCC3CCCNC3)c21", "note": "(configuration not stated)", "activity change, negative = viability loss": "1.27%"},
      {"smiles": "CC1=C(CO)C(=O)O[C@@H]([C@@H](C)[C@H]2CC[C@H]3[C@@H]4C[C@H]5O[C@]56[C@@H](O)C=CC(=O)[C@]6(C)[C@H]4CC[C@]23C)C1", "Potency": "5.3 µM (active)"},
      {"smiles": "O=C(CCCCCCC(=O)Nc1ccccc1)NO", "Potency": "2.43 µM (active)"},
      {"smiles": "CCCc1nn(C)c2c(=O)[nH]c(-c3cc(S(=O)(=O)N4CCN(C)CC4)ccc3OCC)nc12", "activity change, negative = viability loss": "16.3%"},
      {"smiles": "CC(C)C[C@H](NC(=O)[C@@H](NC(=O)c1cccc(-c2ccccc2)n1)[C@@H](C)O)B(O)O", "Potency": "1.53 µM (active)"},
      {"smiles": "CC1=C(/C=C/C(C)=C/C=C/C(C)=C/C(=O)Nc2ccc(O)cc2)C(C)(C)CCC1", "Potency": "21.7 µM (active)"},
      {"smiles": "Nc1nc(=S)c2[nH]cnc2[nH]1", "Potency": "4.32 µM (active)"},
      {"smiles": "CN1CCN(Cc2ccc(NC(=O)Nc3ccc(Oc4cc(NC(=O)C5CC5)ncn4)cc3)cc2C(F)(F)F)CC1", "Potency": "0.243 µM (active)"},
      {"smiles": "COc1cc2nccc(Oc3ccc(NC(=O)C4(C(=O)Nc5ccc(F)cc5)CC4)cc3)c2cc1OC", "Potency": "10.9 µM (active)"},
      {"smiles": "Cc1cnc(Nc2ccc(OCCN3CCCC3)cc2)nc1Nc1cccc(S(=O)(=O)NC(C)(C)C)c1", "Potency": "24.3 µM (active)"},
      {"smiles": "Cc1c(NC(=O)OCC2COCCN2)cn2ncnc(Nc3ccc4c(cnn4Cc4cccc(F)c4)c3)c12", "note": "(configuration not stated)", "Potency": "30.6 µM (active)"},
      {"smiles": "CN(C)C(CCOc1cccc2ccccc12)c1ccccc1", "note": "(configuration not stated)", "activity change, negative = viability loss": "-13.9%"}
    ]}
  ]
}
